Sampled rows, rich in hits. Any-hit rate of the full collection: about 4.3%.
SW480 rereplic – DNA re-replication induction in SW480 cells; SW480 DNA re-replication, Hoechst DNA content imaging, 48 h; Potency, µM (top dose mostly 46.1 µM), actives largely listed as activators; 340,000 compounds, 1.8% hits; also: nearly all actives have a fitted effect of over 55% in size
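Cells (250 per well) received 23 nL compound or DMSO by pin tool and were kept 48 hr at 37 C, 5% CO2. Nuclei were then stained with Hoechst for 40 min and scanned for DNA content.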
MCF10A rereplic – inducers of DNA re-replication in MCF 10A breast cells; Potency, µM (highest dose often 46.1 µM), most hits filed as activators; MCF 10A DNA re-replication, Hoechst nuclear intensity, 48 h; 350,000 compounds, 2.9% hits; also: nearly all actives have a fitted effect of over 50% in size
uPA surface inh – blocks generation of uPA at the cell surface; cell surface uPA generation assay, qHTS; AID 540303; Potency, µM (doses to about 38.3 µM), most hits filed as inhibitors; 330,000 compounds, 0.31% hits; active = well fitted inhibition curve with a large enough effect; inconclusive = small, poorly fitted or top-dose-only effect; inactive = no such curve, though single readings can be large or run the other way; tested in mouse RAW 264.7 cells; also: nearly all actives have a fitted effect of over 55% in size
Giardia killer – Giardia lamblia killing. Giardia lamblia trophozoite viability. activity change, % at 7.66 µM, hits read low. 340,000 compounds, 0.15% hits; in the data active = activity change below about -80%; inconclusive = between about -30% and that limit;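 also: parasites exposed to compound for two days anaerobically before the ATP read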
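Trophozoite viability was measured as ATP-dependent luminescence, read 15-30 min after reagent addition. Before that, parasites at 100 cells/well were exposed to compounds for 48 h, anaerobically, at 37 deg C.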
Of the large screens only hits and unclear results are named; the others gave an inactive call. Unless noted, calls follow the shape of the dose curve; as a rule, active = well fitted activation curve with a large enough effect; inconclusive = small, poorly fitted or top-dose-only effect; inactive = no such curve, though single readings can be large or run the other way.

Cc1cn(CC(=O)NCc2ccc3c(c2)OCO3)c(=O)[nH]c1=O	none
Cc1ccc(S(=O)(=O)NC(=NC(C)C(=O)O)c2ccccc2)cc1 (stereo unspecified)	none
Oc1cc(NCc2cccnc2)ccc1-c1nc2ccccc2o1	SW480 rereplic inconclusive, MCF10A rereplic 21µM
CC1(C)Cc2c(c(N3CCOCC3)nc3sc4c(NN)ncnc4c23)CS1	SW480 rereplic inconclusive, MCF10A rereplic 23µM
Cc1ccc(OCC(=O)NNC(=O)C(=O)N2CCCC2)c(C)c1	none
CC(C)[C@@H](CO)NC(=O)c1ccc2c3n(nc2c1)-c1ccc(Cl)cc1CO3	none
Cc1cc(C(C)(C)C)ccc1OCCN1CCCC1	MCF10A rereplic inconclusive
O=S(=O)(Nc1ccc(O)c(Sc2nc3ccccc3s2)c1)c1ccc(Cl)cc1	MCF10A rereplic 21µM
COC1=C(Nc2ccc(OC)cc2)C(=O)C(OC)=C(Nc2ccc(OC)cc2)C1=O	none
Cc1cccc(N=C2NN=C(c3ccc4c(c3)OCCO4)CS2)c1	SW480 rereplic inconclusive, MCF10A rereplic inconclusive (no result: uPA surface inh)
CCOC(=O)c1ccc(NS(=O)(=O)c2ccc(SC)cc2)cc1	MCF10A rereplic 23µM
CC(C)n1cc(/C=C/c2cc[n+](C)cc2)c2ccccc21	SW480 rereplic 18µM, MCF10A rereplic 6.5µM
C#C[C@@]1(O)CC[C@@H]2[C@@H]3CCC4=C(CCC(=O)C4)[C@H]3CC[C@]21C	none (no result: uPA surface inh, Giardia killer)
O/C=c1\ccc2cccc3nc(C(F)(F)F)nc1c23	MCF10A rereplic 21µM
CCCCCC(=O)N/N=C(\C)c1ccc(N2CCCCC2)cc1	none
C=CCn1c(N)cc(=O)nc1SCC(=O)Nc1ccc(C(=O)OCC)cc1	none
O=c1oc2ccccc2cc1-c1nc2c(s1)CCc1ccccc1-2	SW480 rereplic 21µM, MCF10A rereplic inconclusive
CSc1ccccc1NC(=O)CN1CCCCC1C (stereo unspecified)	MCF10A rereplic inconclusive
CCN(CC)c1ccc(-c2nn3c(-c4cccnc4)nnc3s2)cc1	SW480 rereplic 21µM, MCF10A rereplic 5.2µM
O=C(NC(c1ccc(Cl)cc1)c1cc(Cl)c2cccnc2c1O)c1cccnc1 (stereo unspecified)	SW480 rereplic 2.6µM, MCF10A rereplic 15µM
CCN(CC)c1ccc(S(=O)(=O)Nc2cc(Cl)ccc2Cl)cc1NC(=S)NC(=O)C1CCCC1	MCF10A rereplic 12µM
Nc1ccccc1-c1nc2ccccc2s1	SW480 rereplic inconclusive, MCF10A rereplic 16.4µM
C/C(CCC12CC3CC(CC(C3)C1)C2)=N\NC(N)=S	SW480 rereplic 3.3µM, MCF10A rereplic inconclusive, uPA surface inh inconclusive
COC(=O)c1ccccc1NC(=O)N1CCc2ccc(NC(=O)c3ccccn3)cc2C1	SW480 rereplic 18µM
CCCCCC(=O)N/N=C/c1ccc([N+](=O)[O-])o1	SW480 rereplic 8.9µM, Giardia killer -103 (no result: uPA surface inh)
O=c1c2c3c(sc2n(CCN2CCOCC2)c(=O)n1Cc1ccco1)CCCCC3	SW480 rereplic inconclusive
N/C(=N\OC(=O)c1ccc(Cl)c([N+](=O)[O-])c1)c1ccccn1	SW480 rereplic inconclusive, MCF10A rereplic 20.6µM
O=C(O)c1ccccc1NS(=O)(=O)c1cccc(-n2sc3ccccc3c2=O)c1	SW480 rereplic inconclusive, MCF10A rereplic 15µM
CC[C@H]1C=C[C@@H](C(C(=O)OC)C(=O)OC)CN1C(C)=O	none
O=C(COc1ccccc1-c1ccccc1)N/N=C/c1ccncc1	none
O=C1[C@H]2C(c3ccccc3)=NN(c3ccccc3)[C@H]2C(=O)N1c1ccccc1	MCF10A rereplic 0.65µM
COc1ccc(CN(C)C(=O)c2ccc(NC(=O)CC3SC(N4CCCCC4)=NC3=O)cc2)c(OC)c1 (stereo unspecified)	none
CCC1=Nc2cc(C(=O)NCc3cccnc3)ccc2Sc2ccc(C)cc21	SW480 rereplic 3.7µM, MCF10A rereplic 2.3µM
Cc1cc(C)c(CN2CCN(CCCn3cnc(C(=O)Nc4ccc(C)c(C)c4)n3)CC2)c(C)c1	SW480 rereplic 7.3µM, MCF10A rereplic inconclusive, uPA surface inh inconclusive
COC(=O)c1cc(Cl)c(NC(=O)/C=C/c2ccc(Cl)cc2Cl)cc1OC	MCF10A rereplic 2.1µM (no result: uPA surface inh)
COc1ccc(C(NC(=O)CN2C(=O)NC3(CCc4ccccc43)C2=O)c2ccc(OC)cc2)cc1 (stereo unspecified)	SW480 rereplic inconclusive
O=C(COc1ccccc1-c1ccccc1)N/N=C/c1cccnc1	MCF10A rereplic inconclusive, uPA surface inh inconclusive
COc1ccc(NC(=S)NN(C)C(=S)Nc2ccc(OC)cc2)cc1	SW480 rereplic 3.7µM, MCF10A rereplic inconclusive
COC1=C(Nc2ccc(OC)cc2)C(=O)c2ccccc2C1=O	SW480 rereplic 23µM, MCF10A rereplic inconclusive
O=c1cc(N=Nc2ccc(Cl)cc2)[nH]c(=O)[nH]1	SW480 rereplic 5.17µM, MCF10A rereplic 3.66µM
C/C(=N\NC(=O)c1cccc(Cl)c1)C1C(=O)c2ccccc2C1=O	SW480 rereplic 3.7µM, MCF10A rereplic inconclusive
Cc1ccc(C(=O)N/N=C/c2ccc(-c3ccc(Br)cc3[N+](=O)[O-])o2)o1	MCF10A rereplic 5.8µM
Cn1nccc1C(=O)NC1CCCc2c1cnn2-c1ccc(C(C)(C)C)cc1 (stereo unspecified)	SW480 rereplic inconclusive, MCF10A rereplic 18µM
COc1ccc(-n2nc(C(=O)Nc3ccc(OC)c(OC)c3)c3c4ccccc4n(C)c3c2=O)cc1	SW480 rereplic 16µM, MCF10A rereplic inconclusive
CCCS(=O)(=O)N1CCN(Cc2ccc3c(c2)c2ccccc2n3CC)CC1	SW480 rereplic inconclusive, MCF10A rereplic 13µM
Cc1nc(CN(C)C(=O)CC2C(=O)NCCN2Cc2ccc(-c3ccccc3)cc2)cs1 (stereo unspecified)	none
N#Cc1c(N(CC(=O)O)CC(=O)O)sc(C(=O)O)c1CC(=O)O	none (no result: uPA surface inh, Giardia killer)
CCC(=O)Nc1sc2c(c1C(N)=O)CCC2	none (no result: uPA surface inh)
Cc1oc2c(c1C(=O)O)C(=O)c1ccccc1C2=O	Giardia killer inconclusive
CC1CCN(c2oc(-c3ccc(OCc4ccccc4Cl)cc3)nc2C#N)CC1	none (no result: SW480 rereplic, MCF10A rereplic, uPA surface inh)
CCn1c(N)cc(=O)[nH]c1=S	none
CCN(C(=O)C(C)OC(=O)CCCNC(=O)c1ccc(Cl)cc1)c1ccccc1 (stereo unspecified)	none
CCOc1ccccc1NC(=O)c1cc(SC)ccc1Cl	SW480 rereplic 18µM, MCF10A rereplic inconclusive
Cc1ccc(-c2c(C#N)c(N)n3c(nc4ccccc43)c2C#N)cc1	SW480 rereplic 18µM, MCF10A rereplic 18µM
COc1ccccc1/C=N/NC(=O)c1ccc2c(c1)OCO2	none
O=c1c(-c2nc3ccccc3s2)cccn1Cc1ccccc1	SW480 rereplic 11.6µM, MCF10A rereplic 5.17µM
O=C(NCC1CCCO1)c1ccccc1NS(=O)(=O)c1ccc(Br)s1 (stereo unspecified)	none
O=Cc1cn(-c2ccccc2)nc1-c1cc2c(ccc3ccccc32)oc1=O	MCF10A rereplic 2.91µM
Cc1ccc(N(CC(=O)Nc2ccc(-c3nc4ccc(C)cc4s3)cc2)S(C)(=O)=O)cc1	SW480 rereplic inconclusive, MCF10A rereplic 16µM
CCOC(=O)/C(C#N)=C/C1=C(N2CCCC2)CC(C)(CC)OC1 (stereo unspecified)	none
COc1ccccc1NC(=O)COC(=O)c1[nH]c(=O)[nH]c(=O)c1N	none

Assay outcomes from PubChem.
